Results on 32 molecules are retold here after the supplement of paper PMC12632987.

B1: uchl1_143_7493 (protein)
chain: GAPAEEVVVLELTIEETDTPEEIRAKITAAIEEAVATGKPSVVVITVPPDPNVRVTVGNAAKRAVREAAKAHGDQIKDLRVVARDAETGKEQLLAEVVNP
B2: uchl1_199_7509 (protein)
chain: SSKTRSIAINMAGRLLRYIMDPETARERALRLARELITRRPGLSVEEITETFELLVRLVAAERDPETVRAVTDAIVEAILELLGDEEAAARVRATAEALV
B3: uchl1_179_7503 (protein)
chain: AMKKVRIRATITFPKSTTMEQALAVAKEIAAALKELGVTGVSRIVVSRYNPENDPAHPDHMVITIGLVVPEEKAEAVIEAIKEIAAKAGAEVEIETEEVA
B4: uchl1_143_7490 (protein)
chain: SSSDLPVEEVTITVTLDDTPEQIRARLRAAIEAAVAAGRALRINITVPADPNMRLMVNTVARRVAREVARAHADRVRHVEIYATDAATGKTDLLAEVVNP
B5: uchl1_143_7492 (protein)
chain: GAAAVPVLRVEITVTRDTTPEELRARLEAAVREAAARKAALEVTITVPPDPNLKLMVNTVARRVARRAAREYADTLPRLTINARDAETGKTQVVAEAVNP
B6: uchl1_155_7499 (protein)
chain: GTTVTVTATGTAADGTTHTLTKTFEGITSSVEDMLALRDEILAMLLELAAKVDGDIDLKVDVSNATANQAVGIGTAVRRAASEAGKETGLTINVDITGLP
B7: uchl1_155_7502 (protein)
chain: MRTVRITIDVTLPDATETVEVTLERTVSDKPEDREALAEEVAATVDAILAQGKNVRLTVTVTVPDKMVVAASLYQAIRRRVRAVARRHGAEVVITAEVVP
B8: uchl1_155_7500 (protein)
chain: GTTVTVTVTGTASDGTTHTLTKTFEGLTSSVADMEALREAILAMLLELAAKVDGDIKLTVNVRNATANQAVGIGTAVRRAASEAGKKTGKTIDVDITGLP
B9: uchl1_143_7489 (protein)
chain: EVRVLDVSEAEVAEILALSPEEAVAAIYARLSAAIALGVDTEVRFPAPERANDRLRLGTAVRRAARRAARDHADEIADVVIYNERDPDERPRLVVRITRK
B10: uchl1_143_7491 (protein)
chain: GLDNLEVETVEIEVSEEDTPEELAARLREVIEEALAKGKALRIILTVPPDPNVRLMVNTVARRVLREFAQEHRDELKYVEIYARDEETGKEQLLAEFVNP
B11: uchl1_199_7511 (protein)
chain: MTKEEDIARNMAGRLLRYELDPEKVRERARRLATLLVERLSHLSVEEITETFLILVELVAKENNPEVLRAVTEAIVEVVRERLGDEEAARRIRERAEELA
B12: uchl1_155_7498 (protein)
chain: GTTVTVTATGTAADGTVVTSTTTFTGLTSSVADMQALQAAILAQLLAVAAQVDGDIDLAVTVSNATANQAVGIGTAVRRAASQAGKQTGLTINVTLTGAP
B13: uchl1_155_7495 (protein)
chain: MLEVEVEVVARRPDGTVARERFRFRTEEITPENRRALAERVAERVREFVERHGGDVDVTVRIRSPSQIARASLYRAIRIRLREVAKELGVEVTVRAEPVP
B14: uchl1_199_7514 (protein)
chain: MSRAESIARQVGGRLLSGVGSPEVLAARAARLLREVLARLPDLPDEELLAMVRILLEAIAKNRSPETFDAVAAALIAVLQEERGIGAAAAAIAAEVRAKA
B15: uchl1_199_7507 (protein)
chain: SSLTEDIARNMAGRLLRYIRTPEVLAARAAELTARLIREQTHLSVEELTEIFLLLVDYVHAERTPEETRAATDAIVAEVERLLGDAAAAARIRAHAAALL
B16: uchl1_179_7504 (protein)
chain: ARRLVRIRATIVFPRSTTREEALAVARRIHAALKELGVTGLINLRVSRYNPENNPEHPDRMVIRLGLVVPEELADAVEAAIRALAAEAGAEIEIEREAIA
B17: uchl1_199_7517 (protein)
chain: MSREDDIARYMAGPFLLSNGSPEVVRARARERTRRLIRTRKDLSPEELTEIMVRFVEILAAHRDPETVRAATEGIVEAILEELGDEEAARRVRARAEELL
B18: uchl1_143_7488 (protein)
chain: EVKVIELSPEEVAEILSLSDEEALARLKEIIEAAVELGVDTEIRIPAPEDANDRLRLHTLVKRAAREVAKKYADKIDSVEIYQELDPNARPRIVVRITVK
B19: uchl1_155_7501 (protein)
chain: MATVTVTATGTAPDGTTHTLTKTFEGITSSVEDLLALREAVLALLVELAKKVKGDVDVVVEVSNADANTRVGIGTAVRRAASEAGKQTGLTVSVTIREVA
B20: uchl1_155_7497 (protein)
chain: MTTVTVVVTGTSPDGTTVTKTKTFEGLTSSVADLEALREAMKAMIVETAKEVKGDVDVTVNVTNATANQAVGIGTAARRAANEAGKETGLTVSLTLVGVP
B21: uchl1_199_7508 (protein)
chain: SSKTEDIARNMAGRLLRYIRSPEVLAARARRLTERLIREQTHLSVEEITETFLLLVDYVHANRSPEQTRAVTDAIVEAVERELGDEEAAKRIREHTESLL
B22: uchl1_155_7496 (protein)
chain: MLRVRVTITGTNADGTTLTRELELEIENPTLEKIQEAAREIAEAVREFALAVDGPVEVRVEVSADRRLHAASFSQALRRALREVAKETGKEITLDVRGVP
B23: uchl1_143_7494 (protein)
chain: GPVVEPVVVIELRIERTDTPEEIRAKIRAAVEEAVATGKPTVIEITVPADANMRLTVSTSARRVAREAAKEHPDKIKDLRIYARDEETGKRQLIAEVIKE
B24: uchl1_199_7516 (protein)
chain: MTRAESIARMLGGRLLRGIRDPEKLAARAAELTRRMLERLANLPDETILETVRLLLEAIARERSLEDARAAGEAIVEVLAEERGIGEAARAVVDEVLAAA
B25: uchl1_199_7510 (protein)
chain: SSRTESIARNMAGRLLRYIMDPETARERARRLARRLITRRPGLSVEELTETFQLLVEYVAAERDPAVTRAVTDALVEAVREELGDEAAAAAVRARAEELL
B26: uchl1_199_7505 (protein)
chain: SSRTEDIARNMAGRLLRYIRSPEVLAERARRLTRELIERQTHLSVEEITETLKLLVTYIHAERSPEETRAATDAIVEAVRELLGDEAAAAAIRAHTEALL
B27: uchl1_199_7515 (protein)
chain: MTRAESIAAQLGGRLLSGIYSPEVLAARAAALWADVLRRLSDLPDEELLEAFRILLEALAAAVDEASARAAAEAIVAVLAEERGIGERARAIADEVLAAR
B28: uchl1_199_7518 (protein)
chain: MSREEDIARYMAGPFLFSNGSPEVVRARAYRLTVRLIRTRKDLSREELTAILVRFVEILAANRDPETVRAATEGIVEAVLEELGDEESAARIRAAAEALL
B29: uchl1_199_7506 (protein)
chain: SSKTEDIARNMAGRLLRYIRTPEVLAARARRLTRLLIERQTDLSVEEITETLLKLVELVHKERTPEETRAVTDAIVEAVLELLGDEEAARRIREHAEELL
B30: uchl1_143_7487 (protein)
chain: AVEVIELSPEEVAAWLALPDEEALAALEAVLEAAVDRGVDTLVRIPAPEDANDRLRLNTLVRRAARRVAAAHADRIDSVTISQEKDPNGPPRLVVSIRVK
B31: uchl1_199_7513 (protein)
chain: MTRAESIARQVGGRLLSGIGSPEVLAARAARLLRLVLERLPDLPDEELLEAVRLLLRAIAAERSPEAFDAVAAALTAVLQEERGIGERMAAIAAEVRAEA
B32: uchl1_199_7512 (protein)
chain: MSRAESIARQVGGRLLSGIGSPEVLAAKAAALLRRVLARLPDLPDETLLEMVRILLEAIARERSPEAFAAVAAALIAVLDAERGIGAEVAAIAEEVRAAA

UCHL1, P09936, sequence (P09936 whole entry, looked up, the tested form may be a part): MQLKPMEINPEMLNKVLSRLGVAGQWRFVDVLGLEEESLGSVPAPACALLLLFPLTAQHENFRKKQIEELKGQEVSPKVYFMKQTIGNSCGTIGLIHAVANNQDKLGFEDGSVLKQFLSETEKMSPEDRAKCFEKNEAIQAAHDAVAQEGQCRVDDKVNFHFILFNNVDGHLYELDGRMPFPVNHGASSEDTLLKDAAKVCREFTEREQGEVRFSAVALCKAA

In the test the target is UCHL1, P09936. As to the kind of experiment: median log2 fold change of GCK-ALFA target abundance (FLAG IP / Myc IP barcode read proportion) (log2 ratio); each designed protein is fused to an ALFA-tag nanobody in HEK293 cells to bring the named protein to FLAG-tagged glucokinase (GCK); Myc marks an untargeted standard; higher = target protein stabilised (more abundant). Conditions: target protein: 3xFLAG-MCP-GCK-ALFA reporter; HEK293 landing pad (RPLP). A digest of the protocol:
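Sequencing of reverse-transcribed, amplified circular RNA barcodes from anti-FLAG and anti-Myc immunoprecipitates provided the readout for an ALFA-nanobody-fused binder library recombined into HEK293 landing-pad cells. Those cells were induced with 2 μg mL^−1 doxycycline, transfected with a plasmid expressing a FLAG-tagged target and a Myc-tagged standard, and lysed after 48 h. Target abundance is the per-binder median log2 ratio of FLAG to Myc barcode read proportions. Only barcodes at a proportion of ≥10^−7 in both replicates and binders with ≥3 barcodes per replicate were kept, with a 10^−6 pseudocount added before the two replicates were pooled.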
In the case of B1, the “median log2 fold change” value is 0.229.

As to B2, the “median log2 fold change” value is -0.0199.

Take B3: the “median log2 fold change” value was -0.0524.

For B4, the “median log2 fold change” value is 0.232.

Turning to B5, the “median log2 fold change” value was determined as 0.184.

As for B6, the “median log2 fold change” value was 0.302.

With B7, the “median log2 fold change” value was -0.0533.

As for B8, the “median log2 fold change” value amounted to 0.302.

Take B9: the “median log2 fold change” value was determined as 0.144.

Regarding B10, the “median log2 fold change” value turned out to be 0.302.

As to B11, the “median log2 fold change” value was -0.27.

As for B12, the “median log2 fold change” value worked out at 0.16.

Turning to B13, the “median log2 fold change” value is -0.0429.

For B14, the “median log2 fold change” value was -0.0877.

B15: the “median log2 fold change” value amounted to 0.269.

With B16, the “median log2 fold change” value was 0.192.

As for B17, the “median log2 fold change” value worked out at 0.00596.

With B18, the “median log2 fold change” value is 0.21.

In the case of B19, the “median log2 fold change” value was 0.237.

As for B20, the “median log2 fold change” value stood at 0.314.

As for B21, the “median log2 fold change” value was 0.0747.

For B22, the “median log2 fold change” value stood at 0.0376.

Regarding B23, the “median log2 fold change” value came to 0.397.

On to B24, for which the “median log2 fold change” value is -0.835.

As to B25, the “median log2 fold change” value is -0.193.

For B26, the “median log2 fold change” value turned out to be 0.192.

For B27, the “median log2 fold change” value stood at 0.16.

Take B28: the “median log2 fold change” value is -0.219.

With B29, the “median log2 fold change” value turned out to be 0.171.

Consider B30, for which the “median log2 fold change” value turned out to be 0.226.

For B31, the “median log2 fold change” value was -0.209.

Take B32: the “median log2 fold change” value is -0.679.
